# Source: PubChem BioAssay (EPA / NIEHS)
# Inconclusive results are not listed. Calls of active or inactive are those of the source. The calls were made as follows: active = hit-call score of the fitted dose curve at least 0.9, where 1 is the maximum; inconclusive = response in the unintended direction; inactive = score below 0.9.
# Tests used:
# [1] = biological target: rat Adrenergic, Alpha 1A Receptor (Adra1A), Adra1a (gene 29412) (UniProt P43140); assay: NVS_GPCR_rAdra1A: NovaScreen (NVS) G Protein-Coupled Receptor Assay for rat Adrenergic, Alpha 1A Receptor (Adra1A) (AID 2283296)
# Method: (§1) NVS_GPCR_rAdra1A is a biochemical, single-readout assay that uses extracted gene-proteins from Rat cortical membranes (pretreated with chlorethyl clonidine-CEC) in a tissue-based cell-free assay. Measurements were taken 1 hour after chemical dosing in a 48-well plate.NVS_GPCR_rAdra1A is one of one assay component(s) measured or calculated from the NVS_GPCR_rAdra1A assay. It is designed to make measurements of radioligand binding, a form of binding reporter, as detected with scintillation counting signals by Filter-based radiodetection technology.Data from the assay component NVS_GPCR_rAdra1A was analyzed into 1 assay endpoint. This assay endpoint, NVS_GPCR_rAdra1A, was analyzed in the positive analysis fitting direction relative to DMSO as the negative control and baseline of activity. Using a type of binding reporter, loss-of-signal activity can be used to understand changes in the binding as they relate to the gene Adra1a. Furthermore, this assay endpoint can be referred to as a primary readout, because the performed assay has only produced 1 assay endpoint. To generalize the intended target to other relatable targets, this assay endpoint is annotated to the gpcr intended target family, where the subfamily is rhodopsin-like receptor. […]
# [2] = tested on: rat Adrenergic, Alpha 1B Receptor (Adra1B), gene 24173; assay: NVS_GPCR_rAdra1B: NovaScreen (NVS) G Protein-Coupled Receptor Assay for rat Adrenergic, Alpha 1B Receptor (Adra1B) (AID 2283297)
# Method: as §1, with “NVS_GPCR_rAdra1B” for “NVS_GPCR_rAdra1A”, “liver” for “cortical”, “membranes” for “membranes (pretreated with chlorethyl clonidine-CEC)”, “plate.NVS_GPCR_rAdra1B” for “plate.NVS_GPCR_rAdra1A”, “NVS_GPCR_rAdra1B,” for “NVS_GPCR_rAdra1A,”, “Adra1b.” for “Adra1a.”
# [3] = biological target: rat Histamine Receptor (H3), Hrh3 (gene 85268) (UniProt Q9QYN8); assay: NVS_GPCR_rH3: NovaScreen (NVS) G Protein-Coupled Receptor Assay for rat Histamine Receptor (H3) (AID 2283303)
# In short: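 Filter-binding radioligand competition on rat forebrain membranes, 1 h incubation; compounds screened at 25 µM in duplicate and followed in concentration series to 50 µM, loss of bound signal vs DMSO.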
# [4] = biological target: Adra2b (gene 24174) (UniProt P19328); assay: NVS_GPCR_rmAdra2B: NovaScreen (NVS) G Protein-Coupled Receptor Assay for hybird cells Adrenergic, Alpha 2B Receptor (Adra2B) (AID 2283306)
# In short: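 Compounds screened first at 25 uM in duplicate, with actives followed up in concentration-response; specific radioligand displacement from hybrid neuroglioma/blastoma cell membrane preparations measured by filter scintillation counting after 1 h, normalized to DMSO.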
# [5] = biological target: rat Glutamate Metabotropic Receptor 5 (MGluR5), Grm5 (gene 24418) (UniProt P31424); assay: NVS_GPCR_rmMGluR5: NovaScreen (NVS) G Protein-Coupled Receptor Assay for rat Glutamate Metabotropic Receptor 5 (MGluR5) (AID 2283307)
# In short: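 Compounds first screened in duplicate at 25 uM, then in concentration series up to 50 uM if over threshold. Radioligand displacement on rat whole-brain membranes, filtration and scintillation counting after 1.5 h; binding loss relative to DMSO.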
# [6] = biological target: rat Neurokinin-1 Receptor (NK1), Tacr1 (gene 24807) (UniProt P14600); assay: NVS_GPCR_rNK1: NovaScreen (NVS) G Protein-Coupled Receptor Assay for rat Neurokinin-1 Receptor (NK1) (AID 2283309)
# In short: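 Competitive radioligand binding to NK1 in rat submaxillary membranes, 1 h incubation, filtration and scintillation read-out. Compounds first screened at 25 uM in duplicate, then concentration-response for actives; signal loss relative to DMSO.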
# [7] = biological target: rat Adrenergic Receptor, Beta (Adrb), Non-selective Binding, Adrb1 (gene 24925) (UniProt P18090); assay: NVS_GPCR_rAdrb_NonSelective: NovaScreen (NVS) G Protein-Coupled Receptor Assay for rat Adrenergic Receptor, Beta (Adrb), Non-selective Binding (AID 2283298)
# In short: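 Rat cortical membranes incubated 1 h with beta-adrenergic radioligand and test chemical; bound ligand measured by filtration and scintillation counting. Screen at 25 uM duplicate, then concentration series with 50 uM maximum; loss of signal versus DMSO.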
# [8] = biological target: rat Vasopressin 1 Receptor (V1), Avpr1a (gene 25107) (UniProt P30560); assay: NVS_GPCR_rV1: NovaScreen (NVS) G Protein-Coupled Receptor Assay for rat Vasopressin 1 Receptor (V1) (AID 2283316)
# In short: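 Concentration-response up to 50 uM for chemicals passing a threshold such as 30% inhibition in an initial duplicate 25 uM screen. Displacement of radioligand from rat liver membranes measured after 1.5 h by filtration and scintillation.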
# Chain of rat Vasopressin 1 Receptor (V1), Avpr1a (gene 25107) (P30560 whole entry, looked up): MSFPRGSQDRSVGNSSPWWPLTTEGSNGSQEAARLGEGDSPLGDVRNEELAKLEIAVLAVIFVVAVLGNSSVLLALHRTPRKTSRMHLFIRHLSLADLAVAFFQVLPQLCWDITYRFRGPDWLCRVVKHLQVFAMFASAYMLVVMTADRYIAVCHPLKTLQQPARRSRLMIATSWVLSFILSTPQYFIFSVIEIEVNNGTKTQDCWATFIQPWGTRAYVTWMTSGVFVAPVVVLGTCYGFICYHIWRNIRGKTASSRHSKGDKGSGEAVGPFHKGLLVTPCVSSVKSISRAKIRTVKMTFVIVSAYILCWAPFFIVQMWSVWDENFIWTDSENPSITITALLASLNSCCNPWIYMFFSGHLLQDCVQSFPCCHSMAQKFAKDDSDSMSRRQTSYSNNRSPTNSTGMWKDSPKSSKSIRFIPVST
# Chain of rat Histamine Receptor (H3), Hrh3 (gene 85268) (Q9QYN8 whole entry, looked up): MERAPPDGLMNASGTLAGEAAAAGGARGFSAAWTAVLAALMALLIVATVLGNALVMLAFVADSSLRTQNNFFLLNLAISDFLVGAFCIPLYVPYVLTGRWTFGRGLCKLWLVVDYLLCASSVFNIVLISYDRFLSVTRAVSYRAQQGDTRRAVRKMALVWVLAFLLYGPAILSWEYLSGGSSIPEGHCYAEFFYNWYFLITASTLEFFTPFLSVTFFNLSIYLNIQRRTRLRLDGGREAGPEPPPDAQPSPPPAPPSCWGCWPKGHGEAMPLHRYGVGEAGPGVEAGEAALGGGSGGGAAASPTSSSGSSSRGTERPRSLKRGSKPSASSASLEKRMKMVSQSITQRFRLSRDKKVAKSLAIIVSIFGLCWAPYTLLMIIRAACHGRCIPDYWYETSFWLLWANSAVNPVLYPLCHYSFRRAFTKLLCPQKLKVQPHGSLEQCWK
# Chain of rat Adrenergic, Alpha 1A Receptor (Adra1A), Adra1a (gene 29412) (P43140 whole entry, looked up): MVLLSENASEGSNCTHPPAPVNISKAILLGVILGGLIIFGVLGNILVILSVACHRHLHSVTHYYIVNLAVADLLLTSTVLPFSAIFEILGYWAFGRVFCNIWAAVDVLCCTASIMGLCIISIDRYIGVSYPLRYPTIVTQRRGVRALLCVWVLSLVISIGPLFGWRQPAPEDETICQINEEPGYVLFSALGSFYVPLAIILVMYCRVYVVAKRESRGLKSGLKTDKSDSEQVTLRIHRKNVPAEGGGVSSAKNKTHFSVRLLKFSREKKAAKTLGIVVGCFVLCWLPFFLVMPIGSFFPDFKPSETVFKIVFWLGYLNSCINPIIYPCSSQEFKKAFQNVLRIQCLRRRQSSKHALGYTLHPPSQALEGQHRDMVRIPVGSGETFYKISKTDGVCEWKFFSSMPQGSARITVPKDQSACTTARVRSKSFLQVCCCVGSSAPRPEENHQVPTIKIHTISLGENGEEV
# Chain of rat Glutamate Metabotropic Receptor 5 (MGluR5), Grm5 (gene 24418) (P31424 whole entry, looked up): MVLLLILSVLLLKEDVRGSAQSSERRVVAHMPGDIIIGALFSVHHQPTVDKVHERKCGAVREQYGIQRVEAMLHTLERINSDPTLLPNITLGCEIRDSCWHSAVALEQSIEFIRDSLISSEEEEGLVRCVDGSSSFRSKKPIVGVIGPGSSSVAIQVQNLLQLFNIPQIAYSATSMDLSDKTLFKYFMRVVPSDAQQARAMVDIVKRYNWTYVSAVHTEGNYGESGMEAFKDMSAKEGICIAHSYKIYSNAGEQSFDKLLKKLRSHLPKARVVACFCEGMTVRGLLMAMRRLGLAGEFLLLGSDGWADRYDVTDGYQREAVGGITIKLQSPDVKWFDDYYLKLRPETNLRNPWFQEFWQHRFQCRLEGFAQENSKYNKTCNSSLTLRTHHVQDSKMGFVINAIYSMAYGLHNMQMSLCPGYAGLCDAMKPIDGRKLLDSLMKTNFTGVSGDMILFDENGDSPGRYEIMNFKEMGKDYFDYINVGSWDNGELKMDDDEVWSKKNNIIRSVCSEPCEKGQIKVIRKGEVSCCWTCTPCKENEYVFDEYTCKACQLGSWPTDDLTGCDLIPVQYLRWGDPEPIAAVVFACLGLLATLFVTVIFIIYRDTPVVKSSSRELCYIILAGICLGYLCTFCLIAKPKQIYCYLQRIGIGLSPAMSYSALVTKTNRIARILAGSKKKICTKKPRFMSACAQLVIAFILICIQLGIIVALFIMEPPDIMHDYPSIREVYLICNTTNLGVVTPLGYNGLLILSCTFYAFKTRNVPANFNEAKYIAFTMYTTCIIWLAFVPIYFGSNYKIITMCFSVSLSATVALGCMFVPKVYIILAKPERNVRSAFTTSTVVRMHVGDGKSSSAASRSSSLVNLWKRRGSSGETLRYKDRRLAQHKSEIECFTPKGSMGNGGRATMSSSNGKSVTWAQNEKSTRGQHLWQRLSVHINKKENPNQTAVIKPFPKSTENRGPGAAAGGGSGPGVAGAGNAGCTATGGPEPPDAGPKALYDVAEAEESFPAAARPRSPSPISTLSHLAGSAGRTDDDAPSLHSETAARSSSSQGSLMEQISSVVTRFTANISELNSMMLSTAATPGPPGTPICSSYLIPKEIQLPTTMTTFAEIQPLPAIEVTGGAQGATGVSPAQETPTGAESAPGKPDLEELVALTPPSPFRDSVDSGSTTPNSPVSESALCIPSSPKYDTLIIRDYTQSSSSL
# Chain of rat Adrenergic Receptor, Beta (Adrb), Non-selective Binding, Adrb1 (gene 24925) (P18090 whole entry, looked up): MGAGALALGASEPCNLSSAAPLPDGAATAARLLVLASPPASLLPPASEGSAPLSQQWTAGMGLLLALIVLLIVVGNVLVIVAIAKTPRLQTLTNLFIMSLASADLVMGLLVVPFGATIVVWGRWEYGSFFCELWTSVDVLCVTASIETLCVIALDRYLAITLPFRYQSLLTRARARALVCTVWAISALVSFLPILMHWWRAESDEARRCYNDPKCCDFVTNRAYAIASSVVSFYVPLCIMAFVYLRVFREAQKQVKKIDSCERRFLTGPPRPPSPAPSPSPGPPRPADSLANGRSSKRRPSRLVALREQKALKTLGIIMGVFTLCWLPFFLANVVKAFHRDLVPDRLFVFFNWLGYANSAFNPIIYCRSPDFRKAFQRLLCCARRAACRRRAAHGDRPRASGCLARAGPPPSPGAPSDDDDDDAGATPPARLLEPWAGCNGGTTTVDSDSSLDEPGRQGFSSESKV
# Chain of rat Neurokinin-1 Receptor (NK1), Tacr1 (gene 24807) (P14600 whole entry, looked up): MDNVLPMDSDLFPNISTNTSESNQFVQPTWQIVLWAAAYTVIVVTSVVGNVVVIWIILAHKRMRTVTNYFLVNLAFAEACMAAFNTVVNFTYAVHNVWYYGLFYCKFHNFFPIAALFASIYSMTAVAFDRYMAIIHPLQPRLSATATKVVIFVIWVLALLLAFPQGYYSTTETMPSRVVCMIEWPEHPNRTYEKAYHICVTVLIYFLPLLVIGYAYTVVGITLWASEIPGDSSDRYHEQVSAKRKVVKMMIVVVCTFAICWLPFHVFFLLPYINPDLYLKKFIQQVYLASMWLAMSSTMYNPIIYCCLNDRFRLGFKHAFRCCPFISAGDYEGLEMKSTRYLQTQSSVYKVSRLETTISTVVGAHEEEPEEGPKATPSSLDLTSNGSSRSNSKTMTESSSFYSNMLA
# Chain of Adra2b (gene 24174) (P19328 whole entry, looked up): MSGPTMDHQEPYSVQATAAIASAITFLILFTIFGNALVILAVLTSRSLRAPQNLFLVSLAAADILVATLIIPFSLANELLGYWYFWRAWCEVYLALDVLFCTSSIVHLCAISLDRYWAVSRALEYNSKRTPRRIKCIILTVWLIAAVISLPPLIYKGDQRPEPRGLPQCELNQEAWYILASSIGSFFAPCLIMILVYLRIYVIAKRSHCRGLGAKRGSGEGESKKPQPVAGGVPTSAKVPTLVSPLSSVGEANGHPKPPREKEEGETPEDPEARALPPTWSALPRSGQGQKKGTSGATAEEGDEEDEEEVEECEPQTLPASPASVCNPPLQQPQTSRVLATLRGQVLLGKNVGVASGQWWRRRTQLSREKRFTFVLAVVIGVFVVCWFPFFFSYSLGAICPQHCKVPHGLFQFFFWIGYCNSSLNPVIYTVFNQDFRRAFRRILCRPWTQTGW
smiles,measurement,setting,value
O=C(c1ccc(OCCN2CCCCC2)cc1)c1c(-c2ccc(O)cc2)sc2cc(O)ccc12,AC50,[1],5.36 µM (active)
same,AC50,[2],5.62 µM (active)
same,AC50,[3],25 µM (active)
same,AC50,[4],10.7 µM (active)
same,outcome,[5],inactive
same,AC50,[6],18.2 µM (active)
CC/C(=C(\c1ccccc1)c1ccc(OCCN(C)C)cc1)c1ccccc1,AC50,[7],5.74 µM (active)
same,outcome,[8],inactive
C#C[C@]1(O)CC[C@H]2[C@@H]3CCc4cc(O)ccc4[C@H]3CC[C@@]21C,AC50,[8],25 µM (active)
